“And” between values parts separate entries of the source, which are not always exact repeats. Equal entries are not always repeated. Records with an inconclusive call do not appear. Unmarked numbers belong to inactive results. The source made the active and inactive calls. Calls follow the shape of the dose curve; as a rule, active = well fitted curve in the direction sought with a large enough effect; inconclusive = small, poorly fitted or top-dose-only effect, or another doubt; inactive = no such curve, though single readings can be large; an effect the other way counts as inactive or inconclusive.
Columns and labels:
[1] = target: Cytochrome P450 3A7 (Homo sapiens) (UniProt P24462); assay: Cytochrome P450 family 3 subfamily A member 7 (CYP3A7) small molecule antagonists: luciferase biochemical qHTS assay (AID 1963596); also: % is scaled to controls: 0 for no effect and ±100 for the full control effect; nearly all actives have a fitted effect of over 40% in size
How it was run: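 P450-Glo luminescent assay: CYP3A7 enzyme converts a proluciferin substrate to luciferin, detected by luciferase reagent; light proportional to activity. Compounds in DMSO preincubated 10 min with enzyme-substrate mix at room temperature, then NADPH regeneration added for 1 h.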

[2] = Viability qHTS for spleen associated tyrosine kinase inhibitor (SYKi) naive MV4-11 cells (AID 1963823); also: nearly all actives have a fitted effect of over 40% in size; also: potency is read from the fitted curve at half-maximal effect
How it was run: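 CellTiter-Glo luminescence, 10 min room-temperature incubation, gave viability. Cells: naive MV4-11 (500/well), treated 72 hr at 37 C, 5% CO2.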

[3] = Viability qHTS for spleen associated tyrosine kinase inhibitor (SYKi) drug resistant MV4-11 cells (AID 1963824); also: nearly all actives have a fitted effect of over 35% in size; also: potency is read from the fitted curve at half-maximal effect
How it was run: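 CellTiter-Glo luminescence, read 10 min after reagent addition, reports viability after a 72 hr compound exposure. Cells are an MV4-11 line made resistant to SYK inhibition, seeded at 500 per well onto compound-containing plates.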

[4] = Cellular viability qHTS for adrenocortical cancer (ACC) cell line SW-13 (AID 1963989); details: SW-13 ACC cells viability, CellTiter-Glo, 48 h; activity (max response): active compounds read low; also: nearly all actives have a fitted effect of over 65% in size; also: potency is read from the fitted curve at half-maximal effect;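 as to activity (max response): cells grown in serum-free medium with ITS supplement; % is scaled to controls: 0 for no effect and ±100 for the full control effect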
How it was run: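 Here, serum-free SW-13 cultures were dosed up to 46 uM. Following 48 h, ATP-dependent luminescence (CellTiter-Glo) reported viable cells, and logistic modeling produced IC50 values.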

[5] = Quantitative highthroughput screen to assess conditional lethalithy of SEM cells grown in Human Plasma-Like Medium with dialyzed fetal bovine serum (HPLM+ds) (AID 1963882); also: potency is read from the fitted curve at half-maximal effect; nearly all actives have a fitted effect of over 35% in size
How it was run: (§1)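 Each medium arm—HPLM with 10% dialyzed FBS, or RPMI1640 with 5 mM glucose and 10% untreated or dialyzed FBS—was screened against an 11-point, 3-fold compound titration for 48 h at 37 °C, with CellTiter-Glo luminescence as endpoint.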

[6] = Quantitative highthroughput screen to assess conditional lethalithy of SEM cells grown in RPMI1640 with unreated serum (RPMI+s) (AID 1963883); also: potency is read from the fitted curve at half-maximal effect; nearly all actives have a fitted effect of over 35% in size
How it was run: as §1

[7] = Quantitative highthroughput screen to assess conditional lethalithy of SEM cells grown in RPMI1640 with dialyzed fetal bovine serum (RPMI+ds) (AID 1963884); also: potency is read from the fitted curve at half-maximal effect; nearly all actives have a fitted effect of over 35% in size
How it was run: as §1

[8] = Cellular viability qHTS for adrenocortical cancer (ACC) cell line NCI-H295R (AID 1963990); also: potency is read from the fitted curve at half-maximal effect; nearly all actives have a fitted effect of over 60% in size
How it was run: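 Viability of NCI-H295R after 48 h of treatment (final up to 46 uM) measured through cellular ATP luminescence.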

Cytochrome P450 3A7 (Homo sapiens), sequence (P24462 whole entry, looked up): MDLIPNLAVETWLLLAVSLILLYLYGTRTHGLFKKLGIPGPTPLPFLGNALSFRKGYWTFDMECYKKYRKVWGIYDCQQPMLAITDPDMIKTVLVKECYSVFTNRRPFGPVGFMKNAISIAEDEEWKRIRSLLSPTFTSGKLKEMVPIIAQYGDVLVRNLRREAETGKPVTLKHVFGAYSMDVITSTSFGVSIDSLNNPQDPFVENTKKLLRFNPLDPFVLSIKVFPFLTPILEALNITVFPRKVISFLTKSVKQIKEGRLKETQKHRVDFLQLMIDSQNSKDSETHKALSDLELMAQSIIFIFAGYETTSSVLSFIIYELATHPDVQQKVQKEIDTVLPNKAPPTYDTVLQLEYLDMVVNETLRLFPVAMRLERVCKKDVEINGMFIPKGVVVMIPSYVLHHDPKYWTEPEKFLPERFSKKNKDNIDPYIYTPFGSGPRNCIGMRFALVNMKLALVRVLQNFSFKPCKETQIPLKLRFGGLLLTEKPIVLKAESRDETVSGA

SMILES | Potency [1] | Potency [2] | Potency [3] | activity (max response) [4] [%] | Potency [4] | Potency [5] | Potency [6] | Potency [7] | Potency [8]
O=C(OCc1ccccc1)c1ccccc1 | inactive | inactive | inactive | -7.64 |  |  |  |  | 
CCOc1nc2cccc(C(=O)O)c2n1Cc1ccc(-c2ccccc2-c2nn[nH]n2)cc1 | inactive | inactive | inactive | 10.5 |  |  |  |  | 
CN(C)C(=O)Oc1cccc([N+](C)(C)C)c1 | inactive | inactive | inactive | 16.2 |  |  |  |  | 
C[C@@H]1CCNC(=O)c2cc3ccc(C(=O)Nc4nc5ccccc5n4CCCN(C)C)cc3n21 | inactive | 662 nM (active) | 820 nM (active) |  | 25.1 µM (active) |  |  |  | 
COc1cc2c(Oc3ccc4[nH]c(C)cc4c3F)ncnc2cc1OCCCN1CCCC1 | inactive | 13 µM (active) and 3.32 µM (active) | 5.8 µM (active) and 2.63 µM (active) |  | 25.1 µM (active) | 9.35 µM (active) | 4.18 µM (active) | 5.26 µM (active) | 22.4 µM (active)
CC(=O)OCC(=O)Nc1cc(C#N)cc(NC(=O)COC(C)=O)c1Cl | inactive | inactive | inactive | -0.531 |  |  |  |  | 
N[C@@H](COP(=O)(O)O)C(=O)O | inactive | inactive | inactive | -3.07 |  |  |  |  | 
CCCCC(CC)COC(=O)c1ccccc1O (stereo unspecified) | inactive | 596 nM (active) | 5960 nM (active) | 7.38 |  |  |  |  | 
O=c1cc(CO)occ1O | inactive | inactive | inactive | 13.4 |  |  |  |  | 
c1ccc2c(-c3cnn4cc(-c5ccc(N6CCNCC6)cc5)cnc34)ccnc2c1 | inactive | 525 nM (active) | 833 nM (active) |  | 3.98 µM (active) |  | 5.26 µM (active) |  | 3.16 µM (active)

— PubChem BioAssay (NCATS)
